“And” between values parts separate entries of the source, which are not always exact repeats. Equal values may be shown once. Records with an inconclusive call do not appear. A call without a number means that no potency is given here. Some compounds were tested as several samples or in several runs, with calls that do not always agree. The source made the active and inactive calls. Unless noted, the call rests on the fitted dose curve; in most records, active means well fitted curve in the direction sought with a large enough effect in the repeat runs; inconclusive means weak or mixed curves; inactive means no such curve, though single readings can be large; an effect the other way counts as inactive or inconclusive.
How the values were obtained:
[1] = qHTS assay to identify small molecule antagonists of the retinoid acid receptor (RAR) signaling pathway - cell viability counter screen (AID 1159551); further: nearly all actives have a fitted effect of over 35% in size; further: potency means the concentration at half of the fitted maximal effect
Method in brief: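 Retinol-stimulated (1 uM final) C3RL4 cells, compound 6 h, 37 C; readout CellTiter-Glo luminescence (ATP) after 30 min RT incubation.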

[2] = qHTS assay to identify small molecule agonists of the retinoic acid receptor (RAR) signaling pathway (AID 1159553); further: potency means the concentration at half of the fitted maximal effect
Method in brief: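 Reporter readout comes from luciferase under RARE control in C3RL4 cells; compound exposure lasts 6 hr at 37 C in 5% CO2, and luminescence is recorded following a 30 min room-temperature incubation with reagent.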

[3] = qHTS assay to identify small molecule antagonists of the estrogen related receptor (ERR) signaling pathway from Tox21 library - cell viability counter screen (AID 1224834); further: nearly all actives have a fitted effect of over 30% in size; further: potency means the concentration at half of the fitted maximal effect
Method in brief: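 After 17.5 h of compound exposure at 37 C, ERR cells are incubated with CellTiter-Fluor for 30 min and fluorescence intensity serves as the viability measure.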

[4] = target: Luciferin 4-monooxygenase (Photinus pyralis) (UniProt P08659); assay: qHTS assay to identify small molecule inhibitors of firefly luciferase (AID 1224835); further: nearly all actives have a fitted effect of over 25% in size; further: potency means the concentration at half of the fitted maximal effect
Luciferin 4-monooxygenase (Photinus pyralis), sequence (P08659 whole entry, looked up): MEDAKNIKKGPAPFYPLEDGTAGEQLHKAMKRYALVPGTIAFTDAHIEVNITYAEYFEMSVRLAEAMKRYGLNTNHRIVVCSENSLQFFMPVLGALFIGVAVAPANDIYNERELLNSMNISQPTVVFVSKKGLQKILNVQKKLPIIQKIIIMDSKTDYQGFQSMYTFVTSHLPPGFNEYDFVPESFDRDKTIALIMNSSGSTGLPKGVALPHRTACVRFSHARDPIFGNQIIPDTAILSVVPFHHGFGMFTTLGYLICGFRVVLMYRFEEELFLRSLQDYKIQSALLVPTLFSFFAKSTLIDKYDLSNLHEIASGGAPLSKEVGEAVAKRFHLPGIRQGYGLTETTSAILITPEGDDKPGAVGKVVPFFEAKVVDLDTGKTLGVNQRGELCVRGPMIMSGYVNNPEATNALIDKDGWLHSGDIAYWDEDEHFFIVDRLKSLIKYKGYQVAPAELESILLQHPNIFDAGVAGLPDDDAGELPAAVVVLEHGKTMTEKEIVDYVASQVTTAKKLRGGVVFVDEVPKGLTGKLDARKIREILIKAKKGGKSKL
Method in brief: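 Inhibition of purified Photinus luciferase is measured by luminescence. Substrate levels (D-luciferin, ATP) sit at their KM values. Each compound is tested in a concentration series.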

[5] = qHTS assay to identify small molecule agonists of the constitutive androstane receptor (CAR) signaling pathway - cell viability counter screen (AID 1224836); further: nearly all actives have a fitted effect of over 45% in size; further: potency means the concentration at half of the fitted maximal effect
Method in brief: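 23 h treatment, 37 C, 5% CO2. Cell line: HepG2 stably expressing hCAR with a CYP2B6-2.2kb construct. Co-treatment: PK11195, 0.75 uM final. Read-out: CellTiter-Fluor fluorescence intensity.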

[6] = qHTS assay to identify small molecule antagonists of the constitutive androstane receptor (CAR) signaling pathway - cell viability counter screen (AID 1224837); further: nearly all actives have a fitted effect of over 45% in size; further: potency means the concentration at half of the fitted maximal effect
Method in brief: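 Counter screen run in HepG2-CYP2B6-hCAR cells: 4 hr settle, compound titration (15 concentrations) with 50 nM CITCO, 23 hr at 37 C/5% CO2, CellTiter-Fluor fluorescence.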

[7] = target: Nuclear receptor subfamily 1 group I member 3 (Homo sapiens) (UniProt Q14994); assay: qHTS assay to identify small molecule antagonists of the constitutive androstane receptor (CAR) signaling pathway (AID 1224838);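 further: HepG2 cells stably expressing hCAR with CYP2B6 luciferase reporter stimulated by CITCO; nearly all actives have a fitted effect of over 40% in size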; further: potency means the concentration at half of the fitted maximal effect
Nuclear receptor subfamily 1 group I member 3 (Homo sapiens), sequence (Q14994 whole entry, looked up): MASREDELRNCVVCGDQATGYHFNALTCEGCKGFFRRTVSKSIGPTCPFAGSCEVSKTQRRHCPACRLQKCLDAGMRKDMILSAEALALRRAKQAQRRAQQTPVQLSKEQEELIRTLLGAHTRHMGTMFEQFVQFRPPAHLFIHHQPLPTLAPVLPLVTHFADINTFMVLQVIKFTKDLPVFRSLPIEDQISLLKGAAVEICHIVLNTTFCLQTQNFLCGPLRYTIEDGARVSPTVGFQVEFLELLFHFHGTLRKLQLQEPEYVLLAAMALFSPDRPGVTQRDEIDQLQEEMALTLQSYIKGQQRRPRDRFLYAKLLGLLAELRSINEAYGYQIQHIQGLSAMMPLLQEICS
Method in brief: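 Cell line: HepG2 double-stable for hCAR and CYP2B6-2.2kb reporter. Agonist: CITCO, 50 nM final. Compounds: 15 concentrations, 24 h, 37 C. Detection: ONE-Glo luminescence.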

[8] = target: Nuclear receptor subfamily 1 group I member 3 (Homo sapiens) (UniProt Q14994); assay: qHTS assay to identify small molecule agonists of the constitutive androstane receptor (CAR) signaling pathway (AID 1224839); further: nearly all actives have a fitted effect of over 15% in size; further: potency means the concentration at half of the fitted maximal effect
Method in brief: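 Compounds tested at 15 concentrations on HepG2 cells stably harbouring hCAR and CYP2B6-2.2kb reporter constructs, co-treated with PK11195 (0.75 uM final), 24 h at 37 C; luminescent reporter signal quantified.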

[9] = qHTS assay to identify small molecule antagonists of the estrogen related receptor signaling pathway with the pleiotropic PPARgamma coactivator (PGC) from Tox21 10K library - cell viability counter screen (AID 1224840; active means well fitted cell-killing curve with a large enough effect in the repeat runs, not every such curve was filed as active; further: nearly all actives have a fitted effect of over 40% in size; further: potency means the concentration at half of the fitted maximal effect)
Method in brief: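 Following seeding of 2,000 PGC/ERR cells/well and 6 hours' incubation, test compounds were delivered in DMSO. The plates then sat 17.5 hours at 37 C before a fluorogenic live-cell protease reagent (CellTiter-Fluor) was read after 30 min.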

[10] = target: Thyrotropin receptor (Homo sapiens) (UniProt P16473); assay: qHTS assay to identify small molecule agonists of the thyroid stimulating hormone receptor (TSHR) signaling pathway (AID 1224843; calls by dose curve; further: nearly all actives have a fitted effect of over 45% in size; further: potency means the concentration at half of the fitted maximal effect)
Thyrotropin receptor (Homo sapiens), sequence (P16473 whole entry, looked up): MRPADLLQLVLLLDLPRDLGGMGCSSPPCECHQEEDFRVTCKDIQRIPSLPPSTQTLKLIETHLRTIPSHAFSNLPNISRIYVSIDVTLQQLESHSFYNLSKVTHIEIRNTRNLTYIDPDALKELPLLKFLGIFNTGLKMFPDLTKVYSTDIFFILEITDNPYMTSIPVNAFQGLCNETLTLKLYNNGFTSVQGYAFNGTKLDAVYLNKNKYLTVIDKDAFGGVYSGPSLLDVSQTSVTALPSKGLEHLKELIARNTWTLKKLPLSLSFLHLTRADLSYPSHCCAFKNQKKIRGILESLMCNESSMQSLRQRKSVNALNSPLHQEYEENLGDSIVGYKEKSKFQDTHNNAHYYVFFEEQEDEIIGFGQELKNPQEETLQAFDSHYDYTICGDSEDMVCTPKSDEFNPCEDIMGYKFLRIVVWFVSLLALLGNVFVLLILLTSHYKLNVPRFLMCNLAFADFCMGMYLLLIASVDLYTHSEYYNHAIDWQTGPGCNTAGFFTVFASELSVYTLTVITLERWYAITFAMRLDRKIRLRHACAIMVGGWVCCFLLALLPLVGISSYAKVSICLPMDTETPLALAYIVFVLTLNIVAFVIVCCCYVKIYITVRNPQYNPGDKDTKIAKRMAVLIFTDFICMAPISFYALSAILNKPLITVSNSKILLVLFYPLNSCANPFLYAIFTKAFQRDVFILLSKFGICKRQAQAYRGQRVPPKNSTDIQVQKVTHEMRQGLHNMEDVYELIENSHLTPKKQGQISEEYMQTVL
Method in brief: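 HEK293 cells stably bearing the thyrotropin receptor were plated at 800 cells/well and challenged with compound (30 min, RT). Accumulated cAMP was quantified via cAMP-d2 competing for cryptate-tagged antibody.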

[11] = qHTS assay to identify small molecule antagonists of the retinoic acid receptor (RAR) signaling pathway (AID 1159552; further: nearly all actives have a fitted effect of over 50% in size; further: potency means the concentration at half of the fitted maximal effect)
Method in brief: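 Test chemicals and DMSO controls were pin-transferred onto C3RL4 cells a day after seeding; retinol (1 uM final) followed at once. Luminescent reporter output was quantified after 6 hr of co-incubation and 30 min with detection reagent.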

[12] = qHTS assay to identify small molecule antagonists of the estrogen related receptor signaling pathway with the pleiotropic PPARgamma coactivator (PGC) from Tox21 10K library (AID 1224841; call rule not given here; further: actives are mostly falling curves and most rising ones were filed inactive; nearly all actives have a fitted effect of over 50% in size; further: potency means the concentration at half of the fitted maximal effect)
Method in brief: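 qHTS antagonist format: PGC/ERR cells, 2k/well, compound in DMSO by pin transfer after 6 h attachment, 18 h treatment at 37 C, One-Glo luminescence read at 30 min.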

[13] = qHTS assay to identify small molecule agonists of the estrogen related receptor signaling pathway with the pleiotropic PPARgamma coactivator (PGC) from Tox21 10K library (AID 1224842); further: nearly all actives have a fitted effect of over 15% in size
Method in brief: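 Luminescence from One-Glo (30 min, room temperature) measured after PGC/ERR cells had 18 h at 37 C with pinned compound (23 nL in DMSO). Cells had been seeded at 2,000 per well and pre-incubated 6 h.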

[14] = qHTS assay to identify small molecule antagonists of the estrogen related receptor (ERR) signaling pathway - cell viability counter screen (AID 1224818); further: series mostly up to about 46 µM
Method in brief: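 After a 6 h pre-incubation, ERR cells were dosed by pin tool with compounds, positive/negative controls or DMSO alone. Following 17.5 h at 37 C and 30 min with CellTiter-Fluor, fluorescence was recorded.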

[15] = qHTS assay to identify small molecule antagonists of the estrogen related receptor (ERR) signaling pathway (AID 1224819;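 further: luminescence from an ERR-driven luciferase reporter measured with One-Glo reagent; series mostly up to about 46 µM; nearly all actives have a fitted effect of over 50% in size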)
Method in brief: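 Luminescence readout (One-Glo, 30 min, RT) of ERR cell line after 18 h compound exposure at 37 C; cells seeded 2,000/well, pre-incubated 6 h, compounds pinned from DMSO stocks.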

[16] = qHTS assay to identify small molecule agonists of the estrogen related receptor (ERR) signaling pathway (AID 1224820)
Method in brief: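 ERR reporter cells (NTP line) plated 2,000/well, incubated 6 h at 37 C/5% CO2, then pinned with compounds in DMSO and held 18 h at 37 C. One-Glo added; luminescence read after 30 min at room temperature.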

[17] = tested on: estrogen-related receptor alpha (ERRalpha) with PGC-1alpha coactivator, human; assay: qHTS assay to identify small molecule antagonists of the estrogen related receptor signaling pathway with the pleiotropic PPARgamma coactivator (PGC) (AID 1224821; calls by dose curve;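 further: series mostly up to about 46 µM; lower luminescence signal means antagonism of PGC/ERR signalling; nearly all actives have a fitted effect of over 50% in size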)
Method in brief: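 Cells engineered for PGC/ERR signalling (line from NTP) were plated 6 h at 37 C/5% CO2, then exposed to DMSO-dissolved compound for 18 h at 37 C. Luciferase activity was read by One-Glo luminescence after 30 min at room temperature.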

[18] = qHTS assay to identify small molecule antagonists of the estrogen related receptor signaling pathway with the pleiotropic PPARgamma coactivator (PGC) cell viability counter screen (AID 1224822; further: series mostly up to about 46 µM)
Method in brief: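 PGC/ERR cells were plated at 2,000 per well and allowed 6 h to settle before compound addition. Following 17.5 h at 37 C, CellTiter-Fluor reagent was added and fluorescence was read 30 min later.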

[19] = qHTS assay to identify small molecule agonists of the estrogen related receptor signaling pathway with the pleiotropic PPARgamma coactivator (PGC) (AID 1224823)
Method in brief: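 PGC/ERR reporter cells were seeded, rested 6 h at 37 C/5% CO2, then exposed to compounds in DMSO by pin transfer for 18 h at 37 C. Luciferase activity was read as luminescence after One-Glo reagent and 30 min at room temperature.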

SMILES | Potency [1] | Potency [2] | Potency [3] | Potency [4] | Potency [5] | Potency [6] | Potency [7] | Potency [8] | Potency [9] | Potency [10] | Potency [11] | Potency [12] | Potency [13] | outcome [14] | Potency [15] | outcome [16] | Potency [17] | Potency [18] | outcome [19]
CC(C)CCCCCOC(=O)c1ccccc1C(=O)OCCCCCC(C)C | inactive | inactive | inactive | inactive | inactive | inactive | inactive | inactive | inactive | inactive | – | – | – | – | – | – | – | – | –
Cc1ccc(CCl)cc1 | inactive | – | inactive | inactive | – | inactive | inactive | inactive | inactive | inactive | inactive | inactive | inactive | – | – | – | – | – | –
CC1(C)[C@H](C(=O)O[C@H](C#N)c2cccc(Oc3ccccc3)c2)[C@@H]1/C=C(\Cl)C(F)(F)F | inactive | – | inactive | inactive | inactive | inactive | inactive | inactive | inactive | inactive | – | – | – | – | – | – | – | – | –
O=[N+]([O-])c1c2ccccc2cc2ccccc12 | inactive | 19.1 µM (active) | – | 31.3 µM (active) | – | – | inactive | 21.4 µM (active) | inactive | inactive | – | inactive | – | inactive | inactive | inactive | inactive | inactive | inactive
CCC[CH2][Sn]([CH2]CCC)([CH2]CCC)[O]C(=O)c1ccccc1 | 4.86 µM (active) | – | 2.17 µM (active) | 35.6 µM (active) | – | 1.22 µM (active) | – | – | 1.22 µM (active) | inactive | 0.686 µM (active) | – | inactive | – | – | – | – | – | –
CC[C@H]1C[C@@H]2C[C@H]3c4[nH]c5ccc(OC)cc5c4CCN(C2)[C@@H]13 | inactive | – | – | inactive | inactive | – | – | inactive | – | – | inactive | 53.5 µM (active) | inactive | – | – | – | – | – | –
COc1ccc(N)cc1N | inactive | – | 31.6 µM (active) | 41.2 µM (active) | 63.1 µM (active) | 70.8 µM (active) | – | – | 28.2 µM (active) and inactive | – | – | – | inactive | – | – | – | – | – | –
CC(C)(C)c1cc([N+](=O)[O-])cc(C(C)(C)C)c1O | inactive | – | 13.7 µM (active) | inactive | 19.3 µM (active) | 21.7 µM (active) | 27.3 µM (active) | 5.45 µM (active) | 13.7 µM (active) | inactive | – | 2.73 µM (active) | inactive | – | – | – | – | – | –
CC(C)(O)c1cnn2c(-c3ccc(F)c(-c4c(F)cccc4C#N)c3)cnc2n1 | inactive | inactive | – | inactive | inactive | inactive | – | inactive | inactive | inactive | – | – | inactive | – | – | – | – | – | –
Cc1ccc(OP(=O)(Oc2ccccc2)Oc2ccccc2)cc1 | inactive | inactive | inactive | inactive | – | inactive | inactive | 17.5 µM (active) | inactive | 15.6 µM (active) | – | 24.7 µM (active) | inactive | – | – | – | – | – | –
CCOCCOC(C)=O | inactive | inactive | inactive | inactive | inactive | inactive | – | – | inactive | inactive | – | – | inactive | inactive | inactive | inactive | inactive | inactive | inactive
CC(c1ccc(O)cc1)c1ccc(O)cc1 | inactive | – | inactive | 74.7 µM (active) and 44.8 µM (active) | inactive | inactive | inactive | 51.1 µM (active) and 30.6 µM (active) | inactive | inactive | inactive | inactive | inactive | – | – | – | – | – | –
Fc1ccc(Oc2ccnc3cc(Cl)cc(Cl)c23)cc1 | inactive | – | inactive | 35.6 µM (active) | – | inactive | inactive | 27.3 µM (active) | inactive | – | inactive | – | – | – | – | – | – | – | –
CC(C)Oc1cccc(NC(=O)c2ccccc2C(F)(F)F)c1 | inactive | inactive | – | inactive | inactive | inactive | inactive | 61.1 µM (active) | inactive | – | – | – | inactive | inactive | – | inactive | – | inactive | inactive
c1ccc(OCC2CO2)cc1 (centres undefined) | inactive | – | inactive | – | inactive | inactive | inactive | inactive | inactive | inactive | inactive | – | – | – | – | – | – | – | –

— PubChem BioAssay (Tox21)
